This is an account of results in PubChem BioAssay.

The source made the active and inactive calls.

For test [1], the target named is Albumin (Bos taurus) (UniProt P02769). The experiment in a line: compounds binding labelled BSA control protein – biochemical, small-molecule microarray, Alexa647 label, 635/667 nm fluorescence, artefact control for SMM control protein annotation, profiling panel (AID 1118).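 Further: score merges 667 nm emission intensity and signal-to-noise per printed compound spot.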 To be noted: BSA-A647 binding, fluorescence 635 nm, higher = more signal.
Test [2] can be described thus: probe aXIP binding to arrayed compounds – biochemical, NeuroSMM set, 635/667 nm fluorescence, primary screen (AID 1119).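 Further: probe is the protein aXip251-270 applied at 1 µg/mL to compound-printed slides; binding of probe to printed compounds measured as 667 nm fluorescence plus signal to noise.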 To be noted: small-molecule microarray, higher = more signal, called active from +8 up or from −8 down.
Test [3] in a line: probe aNOTCH3 binding on compound microarray – biochemical, small-molecule microarray, 635/667 nm fluorescence, primary screen (AID 1120).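 Further: probe is a biotin-tagged antibody raised against NOTCH3 rather than NOTCH3 protein; score merges spot fluorescence near 667 nm with spot signal to noise.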 To be noted: higher = more signal.
The nature of test [4]: probe aNOTCH2 binding on compound microarray – biochemical, small-molecule microarray, 635/667 nm fluorescence, primary screen (AID 1121).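 Further: score merges feature fluorescence read at 667 nm with its signal to noise.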 To be noted: higher = more signal.
Test [5] deals with Carbonic anhydrase 2 (Homo sapiens) (UniProt P00918). Put plainly: compounds binding carbonic anhydrase 2 – biochemical, small-molecule microarray, Alexa647-labelled CAII, profiling panel (AID 1122). To be noted: CAII-A647 binding fluorescence, higher = more signal.
Test [6] in a line: COS7 lysate on small-molecule microarray, probe aHis, 635 nm (AID 1123).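 Further: z-score combines 667nm fluorescence intensity with signal-to-noise per printed compound spot.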 To be noted: COS7 cell lysate, fluorescence, higher = more signal.
Test [7] in a line: probe aLAP1 signal on lysate-treated microarray – cell lysate, small-molecule microarray, COS7 lysate, primary screen (AID 1124).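 Further: lysate comes from COS7 cells expressing LAP1 and is applied at 0.3 µg/mL; score merges spot fluorescence near 667 nm with signal-to-noise over triplicate slides.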 To be noted: probe aLAP1, fluorescence, higher = more signal.
Test [8] concerns Sam68 (KHDRBS1). Put plainly: compounds binding KHDRBS1 protein – biochemical, small-molecule microarray, 635 nm fluorescence, primary screen (AID 1125).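 Further: score merges 667 nm channel intensity with signal to noise over triplicate slides.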 To be noted: higher = more signal.
In test [9] the test system is Chordin-like protein 2 (CHRDL2). The experiment in a line: compounds binding chordin-like 2 – biochemical, small-molecule microarray, 635 nm fluorescence, primary screen (AID 1126).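 Further: printed compound slides probed with Chrdl2 protein at 4 µg/mL for 1 h at 4 C; score merges 667 nm emission intensity with signal to noise over three replicate slides.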 To be noted: fluorescence 635 nm, higher = more signal.
Test [10] has as its target Concanavalin-A (Canavalia ensiformis) (UniProt P02866). The experiment in a line: compounds binding concanavalin A lectin – biochemical, small-molecule microarray, Alexa647 label, 635 nm, artefact control for SMM control protein annotation, primary screen (AID 1127).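 Further: z combines 667 nm emission intensity with signal-to-noise across three replicate slides.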 To be noted: ConA-A647 binding fluorescence, higher = more signal.
A short description of test [11]: compounds binding Alexa647 anti-His antibody – biochemical, small-molecule microarray, 635 nm fluorescence, artefact control for SMM control protein annotation, primary screen (AID 1128).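 Further: score merges feature fluorescence with signal-to-noise for each printed compound spot.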 To be noted: higher = more signal.
For test [12], the system named is Human papillomavirus type 1a E7 protein (residues 1-88). Put plainly: HPV1a E7 small-molecule binders, primary screen, biochemical, small-molecule microarray, residues 1-88, 635 nm (AID 1129). To be noted: small-molecule microarray binding, fluorescence 635 nm; higher = more signal.
Test [13] concerns the target Focal adhesion kinase 1 (Homo sapiens) (UniProt Q05397). Put plainly: PTK2 protein binding on printed compound slides – biochemical, small-molecule microarray, 635/667 nm fluorescence, BSA, DTT, primary screen (AID 1130).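 Further: composite of spot emission at 667 nm and signal to noise over triplicate slides.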 To be noted: 635 nm fluorescence, higher = more signal.
Test [14] relates to Fibrinogen (Alexa647-labelled). Put plainly: Alexa647-fibrinogen binding to printed small molecules – biochemical, small-molecule microarray, 635/667 nm fluorescence, artefact control for SMM control-protein annotation, profiling panel (AID 1131).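 Further: z-score merges 667 nm fluorescence with per-spot signal-to-noise over triplicate slides.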 To be noted: fibrinogen-A647 binding fluorescence, higher = more signal.
Test [15] concerns the target Follistatin (Homo sapiens) (UniProt P19883). The experiment in a line: FST protein binding to printed compounds – biochemical, small-molecule microarray, 635/667 nm fluorescence, primary screen (AID 1132). To be noted: 635 nm fluorescence, higher = more signal.
Test [16] has as its target Fibroblast growth factor 2 (Homo sapiens) (UniProt P09038). Put plainly: basic fibroblast growth factor binding to printed compounds – biochemical, small-molecule microarray, 635/667 nm fluorescence, primary screen (AID 1133). To be noted: FGF2, fluorescence 635/667, higher = more signal.
The nature of test [17]: JC-1 mitochondrial potential readout, lung cancer cells – cell-based, A549, JC-1 fluorescence, basal, 24 h, 100 nL, profiling panel (AID 1138).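 Further: A549 lung adenocarcinoma cells under basal conditions with no added stimulus; test concentration not given here.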 To be noted: higher = more signal.
The subject of test [18] is Lefty1. The experiment in a line: Lefty1 protein binding to printed compounds – biochemical, small-molecule microarray, 635/667 nm fluorescence, primary screen (AID 1139). To be noted: fluorescence 635/667, higher = more signal.
In test [19] the test system is wheat germ agglutinin (Triticum aestivum), Alexa647-labelled. Put plainly: Alexa647-WGA lectin binding to printed small molecules – biochemical, small-molecule microarray, 635/667 nm fluorescence, artefact control for SMM control-protein annotation, profiling panel (AID 1140).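 Further: score merges 667 nm feature emission with signal to noise over triplicate slides.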 To be noted: WGA-A647 binding, 635 nm fluorescence, higher = more signal.
The target of test [20] is Luciferin 4-monooxygenase (Photinus pyralis) (UniProt P08659). Put plainly: inhibition of purified Photinus pyralis luciferase – biochemical, luminescence, purified enzyme, 2006 set, primary screen (AID 1141).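 Further: cell-free assay with purified firefly luciferase at 100 ng per well in PBS; test concentration not given here.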 To be noted: purified firefly luciferase, SteadyGlo luminescence, 30 min; higher = more signal, called active from +8 up or from −8 down.
Luciferin 4-monooxygenase (Photinus pyralis), sequence (P08659 whole entry, looked up): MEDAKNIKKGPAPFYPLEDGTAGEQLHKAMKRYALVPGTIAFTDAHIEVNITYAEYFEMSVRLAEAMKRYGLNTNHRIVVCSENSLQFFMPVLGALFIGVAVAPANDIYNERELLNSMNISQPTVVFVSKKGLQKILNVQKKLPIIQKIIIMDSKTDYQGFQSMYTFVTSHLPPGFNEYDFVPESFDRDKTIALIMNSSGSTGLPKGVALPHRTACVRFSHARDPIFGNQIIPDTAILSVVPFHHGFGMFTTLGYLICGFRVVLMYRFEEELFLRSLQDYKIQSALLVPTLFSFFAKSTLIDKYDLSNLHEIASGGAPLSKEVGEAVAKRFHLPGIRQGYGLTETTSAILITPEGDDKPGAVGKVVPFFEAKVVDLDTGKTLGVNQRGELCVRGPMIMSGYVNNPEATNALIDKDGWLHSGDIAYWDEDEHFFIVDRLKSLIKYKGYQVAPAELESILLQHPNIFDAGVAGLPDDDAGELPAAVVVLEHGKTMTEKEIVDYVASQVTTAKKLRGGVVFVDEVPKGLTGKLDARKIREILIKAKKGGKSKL

Concanavalin-A (Canavalia ensiformis), sequence (P02866 whole entry, looked up): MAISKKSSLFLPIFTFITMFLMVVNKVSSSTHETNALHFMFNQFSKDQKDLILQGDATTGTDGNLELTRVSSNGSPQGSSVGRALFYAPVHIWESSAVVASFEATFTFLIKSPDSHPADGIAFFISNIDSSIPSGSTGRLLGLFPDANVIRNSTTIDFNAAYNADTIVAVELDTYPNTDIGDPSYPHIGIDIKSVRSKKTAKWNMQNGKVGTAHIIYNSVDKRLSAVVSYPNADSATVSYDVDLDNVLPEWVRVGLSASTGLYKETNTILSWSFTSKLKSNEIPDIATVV
Albumin (Bos taurus), sequence (P02769 whole entry, looked up): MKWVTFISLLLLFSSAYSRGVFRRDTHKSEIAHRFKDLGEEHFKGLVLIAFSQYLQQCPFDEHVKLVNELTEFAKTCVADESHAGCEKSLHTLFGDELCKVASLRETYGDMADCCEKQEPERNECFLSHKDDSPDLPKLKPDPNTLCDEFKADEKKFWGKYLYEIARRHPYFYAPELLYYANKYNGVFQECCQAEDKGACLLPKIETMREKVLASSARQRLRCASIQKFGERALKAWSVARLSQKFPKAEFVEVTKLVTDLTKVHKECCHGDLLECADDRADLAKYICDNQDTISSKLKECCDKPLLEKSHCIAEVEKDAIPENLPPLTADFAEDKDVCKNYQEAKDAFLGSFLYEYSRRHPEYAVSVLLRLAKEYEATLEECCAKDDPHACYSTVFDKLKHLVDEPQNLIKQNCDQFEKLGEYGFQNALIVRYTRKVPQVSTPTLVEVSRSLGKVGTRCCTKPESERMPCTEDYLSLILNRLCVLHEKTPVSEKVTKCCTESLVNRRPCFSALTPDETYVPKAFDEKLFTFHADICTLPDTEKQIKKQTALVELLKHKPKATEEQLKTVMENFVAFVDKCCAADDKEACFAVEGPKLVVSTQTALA
Focal adhesion kinase 1 (Homo sapiens), sequence (Q05397 whole entry, looked up): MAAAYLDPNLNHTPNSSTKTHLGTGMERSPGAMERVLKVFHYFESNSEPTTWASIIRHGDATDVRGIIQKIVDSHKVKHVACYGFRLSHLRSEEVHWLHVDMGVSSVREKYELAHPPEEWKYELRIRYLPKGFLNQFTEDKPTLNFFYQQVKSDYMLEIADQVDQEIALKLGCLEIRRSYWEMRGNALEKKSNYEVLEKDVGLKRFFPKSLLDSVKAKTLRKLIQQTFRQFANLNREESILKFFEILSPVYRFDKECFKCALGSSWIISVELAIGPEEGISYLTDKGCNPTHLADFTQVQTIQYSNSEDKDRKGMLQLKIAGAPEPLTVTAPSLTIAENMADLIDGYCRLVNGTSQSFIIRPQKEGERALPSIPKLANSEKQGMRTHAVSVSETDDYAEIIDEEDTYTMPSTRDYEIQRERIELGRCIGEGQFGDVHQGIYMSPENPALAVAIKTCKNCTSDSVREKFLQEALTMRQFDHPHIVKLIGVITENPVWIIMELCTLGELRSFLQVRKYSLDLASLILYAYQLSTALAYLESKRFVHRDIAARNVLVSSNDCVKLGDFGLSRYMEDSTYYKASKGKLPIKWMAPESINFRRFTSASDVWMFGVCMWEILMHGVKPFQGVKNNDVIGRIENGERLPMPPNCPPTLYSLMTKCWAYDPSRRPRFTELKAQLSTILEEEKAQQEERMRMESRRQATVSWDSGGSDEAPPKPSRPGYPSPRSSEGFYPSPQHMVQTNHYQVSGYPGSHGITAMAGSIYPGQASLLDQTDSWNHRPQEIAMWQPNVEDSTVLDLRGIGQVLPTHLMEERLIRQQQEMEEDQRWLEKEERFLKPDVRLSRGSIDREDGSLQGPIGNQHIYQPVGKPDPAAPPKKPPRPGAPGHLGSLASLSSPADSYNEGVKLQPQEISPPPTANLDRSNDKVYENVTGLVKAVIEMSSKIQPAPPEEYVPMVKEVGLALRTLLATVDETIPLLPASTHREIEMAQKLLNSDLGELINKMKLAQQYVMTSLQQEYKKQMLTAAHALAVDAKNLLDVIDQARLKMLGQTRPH
Fibroblast growth factor 2 (Homo sapiens), sequence (P09038 whole entry, looked up): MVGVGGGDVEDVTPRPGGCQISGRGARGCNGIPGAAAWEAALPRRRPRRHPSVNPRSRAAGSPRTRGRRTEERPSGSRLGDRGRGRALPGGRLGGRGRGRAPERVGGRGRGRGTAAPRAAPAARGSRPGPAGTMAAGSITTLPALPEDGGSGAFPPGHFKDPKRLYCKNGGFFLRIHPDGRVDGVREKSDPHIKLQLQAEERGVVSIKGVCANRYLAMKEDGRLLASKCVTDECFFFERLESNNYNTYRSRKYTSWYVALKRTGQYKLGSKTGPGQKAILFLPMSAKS
Follistatin (Homo sapiens), sequence (P19883 whole entry, looked up): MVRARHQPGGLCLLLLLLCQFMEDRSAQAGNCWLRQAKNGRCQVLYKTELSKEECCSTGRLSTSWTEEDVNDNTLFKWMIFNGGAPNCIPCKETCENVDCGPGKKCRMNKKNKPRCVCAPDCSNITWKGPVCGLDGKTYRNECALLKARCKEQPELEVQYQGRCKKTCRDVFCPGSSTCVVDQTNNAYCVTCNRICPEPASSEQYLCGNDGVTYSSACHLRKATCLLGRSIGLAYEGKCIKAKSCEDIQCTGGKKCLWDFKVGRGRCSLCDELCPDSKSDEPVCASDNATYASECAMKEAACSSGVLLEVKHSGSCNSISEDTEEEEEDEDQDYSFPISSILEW

Turning to `N#Cc1ccc(NN2C(C(O)c3ccc(F)cc3)C=CC3C(=O)N(c4ccccc4)C(=O)C32)cc1` (stereo not given), the composite z-score in [1] was 0.824; in test [3], -0.16; in test [4] it was -0.138; in test [5] it was 0.318; in test [6], 2.59; in test [7], 0.905. Also, the composite z-score in [8] is -0.306; in test [9], -1.55; in [10], 0.536; in [11] it was 1.57; in [12] it was 0.57; in [13], 0.171. Moreover, the composite z-score was 0.797 in [14]; 0.0089 in test [15]; 0.866 in test [16]; -0.577 in [18]; 0.94 in test [19]. Also, the composite Z-score in [2] was 0.383 (inactive). The figures for the z-score in test [17] and in test [20] were 0.324 and 0.646 (inactive), respectively.

`C=CCNC(=O)[C@@H]1[C@H]2C(=O)O[C@H](c3ccccc3)[C@H](c3ccccc3)N2[C@H](c2ccc(O)cc2)[C@@]12C(=O)N(C(=O)OCCOC)c1ccc(C#CC3(O)CCCCCC3)cc12`: the composite z-score is -0.632 in test [1]; -0.416 in [3]; -0.153 in test [4]; -0.742 in test [5]; -0.642 in test [6]; -0.547 in test [7]. For the same compound, the composite z-score in [8] is -0.669; in [9], -2.57; in test [10] it was -0.533; in [11] it was -0.461; in [12], -1.32; in test [13], -0.365. Besides, the composite z-score in [14] was -2.02; in [15], -1.01; in test [16] it was -1.93; in test [18] it was -0.624; in [19] it was -0.556. For the same compound, the composite Z-score in [2] was -0.245 (inactive). Moreover, the z-score in [17] is 0.426; in test [20], 0.779 (inactive).

In the case of `[N-]=[N+]=Nc1ccccc1C[C@]1(C(N)=O)N=C(c2ccc(OCCCO)cc2)O[C@H]1c1ccccc1N=[N+]=[N-]`, the composite z-score is 0.92 in test [1]; 0.231 in test [3]; -0.0091 in test [4]; 0.672 in [5]; 0.0754 in test [6]; 0.193 in [7]. The composite z-score was 1.31 in test [8]; -0.321 in test [9]; 1.12 in [10]; 1.91 in test [11]; 1.21 in test [12]; -0.0221 in test [13]. In addition, the composite z-score in test [14] is 0.941; in test [15] it was 0.228; in test [16], 0.132; in [18], -0.24; in test [19], 0.448. In test [2], the composite Z-score was -0.199 (inactive). The z-score in [17] is -0.777; in test [20] it was -4.76 (inactive).

For the compound `C=C(CCCC)/C(=C/C[C@@H](OC(=O)c1ccncc1)c1ccccc1OCCO)c1cnc2ccccc2c1`, the composite z-score in test [1] is 0.459; in [3], 0.28; in test [4], -0.105; in test [5], 0.719; in test [6], 0.457; in test [7], 0.603. Moreover, the composite z-score in [8] is 1.3; in [9], 0.924; in test [10], 1.07; in [11] it was 0.433; in [12], 1.12; in [13], 0.0585. Moreover, the composite z-score in [14] amounted to 0.963; in [15] it was 1.44; in test [16] it was 1.43; in test [18], 1.61; in test [19], 1.17. The composite Z-score in test [2] was -0.869 (inactive). Also, the z-score in test [17] was 1.34; in test [20] it was -0.514 (inactive).

`COc1ccc(C#Cc2ccc3c(c2)[C@]2(C(=O)N3)[C@H](c3ccc(O)cc3)N3[C@H](c4ccccc4)[C@H](c4ccccc4)OC(=O)[C@H]3[C@@H]2C(=O)O)cc1`: the composite z-score in test [1] amounted to 0.496; in test [3], 0.277; in test [4], 0.163; in test [5], 0.614; in test [6], 1.23; in test [7], 0.483. Further, the composite z-score came out at 0.964 in test [8]; 0.111 in test [9]; 0.868 in test [10]; 2.03 in [11]; 1.06 in test [12]; 0.324 in test [13]. Also, the composite z-score in test [14] is 0.457; in test [15] it was 0.127; in test [16] it was -0.218; in test [18], -0.211; in test [19], -0.178. Moreover, the composite Z-score in test [2] is 0.708 (inactive). The figures for the z-score in test [17] and in test [20] were -2.05 and -1.37 (inactive), respectively.
